# Test results reported in PubChem BioAssay (EPA / NIEHS).
# The source made the active and inactive calls. How the source made its calls: active means hit-call score of the fitted dose curve at least 0.9, where 1 is the maximum; inactive means score below 0.9.
# Test system: TTR (gene 7276)
# Assay: CCTE_GLTED_hTTR_0.125uM: CCTE's human Transthyretin (hTTR) Inhibition Assay, with 0.125uM TTR, Great Lakes Toxicology and Ecology Division (GLTED) Lab (AID 2284431);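 further: hits lower the fluorescence signal relative to DMSO baseline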
# Procedure, shortened: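 TTR at 0.125uM incubated 2 h with test chemical; displacement of bound ANSA read by fluorescence (ex 380, em 475). Activity is signal loss versus DMSO baseline.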
Structure (SMILES),AC50,outcome
CN(C)c1ccc(C(=C2C=CC(=[N+](C)C)C=C2)c2ccc(N(C)C)cc2)cc1,21.6 µM (active),–
Cc1oc2c(NC(=O)c3c(Cl)cccc3Cl)cccc2c1C(C)(C)O,1.47 µM (active),–
CC/C(=C(/CC)c1ccc(O)cc1)c1ccc(O)cc1,0.021 µM (active),–
CCCOC(=O)c1cc(O)c(O)c(O)c1,0.26 µM (active),–
CC(C)(c1cc(Br)c(O)c(Br)c1)c1cc(Br)c(O)c(Br)c1,0.0228 µM (active),–
CCCCCc1ccc(N)cc1,26.3 µM (active),–
CCCCCCCCCC(=O)O,7.04 µM (active),–
CCCCCCCCOC(=O)c1cc(O)c(O)c(O)c1,0.512 µM (active),–
COCC(C)OCC(C)OCC(C)O (configuration not stated),–,inactive
CCCCCCCCOc1ccc(C(=O)c2ccccc2)c(O)c1,25 µM (active),–
CCCCOC(=O)c1ccc(O)cc1,2.26 µM (active),–
O=C(O)Cc1cc(I)c(Oc2ccc(O)c(I)c2)c(I)c1,0.0224 µM (active),–
